Results filed as inconclusive are left out. The source made the active and inactive calls. Unless noted, calls come from the whole dose curve; as a rule, active = well fitted curve in the direction sought with a large enough effect; inconclusive = small, poorly fitted or top-dose-only effect, or another doubt; inactive = no such curve, though single readings can be large; an effect the other way counts as inactive or inconclusive.
Experiments:
[1] = molecular target: Lysosomal acid glucosylceramidase (Homo sapiens) (UniProt P04062); assay: Glucocerebrosidase-p2 (AID 348; in the data active = potency below about 10 µM; note: potency is the fitted concentration of half-maximal effect); conditions: purified GBA, blue fluorogenic substrate, 40 min
Method in brief: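 Compounds titrated from 0.6 nM upwards against 0.2 nM enzyme in pH 5.9 citric acid/KH2PO4, taurocholate, tween-20; blue fluorogenic substrate 80 uM, 40 min room temperature, stopped and read Ex 365/Em 440 for AC50.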

[2] = molecular target: Cytochrome P450 1A2 (Homo sapiens) (UniProt P05177); assay: p450-cyp1a2 (AID 410; calls by dose curve; note: potency is the fitted concentration of half-maximal effect;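 for activity change, negative = inhibition: -100% = full effect of reference inhibitor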); conditions: recombinant CYP1A2, luciferin-ME demethylation, luminescence; series mostly up to 57 µM
Method in brief: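 Luminescent readout of luciferin formed from Luciferin-ME by human CYP1A2; data normalized against complete inhibition by 57 uM furafylline. Enzyme 20nM, substrate 100uM at Km, 100mM KPO4 buffer, 60 min reaction at room temperature.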

[3] = NFAT Signaling Pathway (AID 444; active = well fitted curve in either direction with a large enough effect, not every such curve was filed as active;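 note: carbachol stimulus at about its EC50 of 1 µM final; % is set by controls: 0 for no effect and ±100 for the full control effect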); conditions: Jurkat NFAT-bla M1, carbachol, beta-lactamase ratio, 5 h; at 7.69 µM (top of the series) unless noted
Method in brief: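 Jurkat cells carrying an NFAT-driven β-lactamase reporter and co-transfected muscarinic M1 receptor were treated with compound plus carbachol (1 uM final, an EC50 level) for 5 h at 37 °C. CCF4 loading followed for 1 h at RT; 460/530 nm ratio gave %activity.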

[4] = molecular target: Glucocorticoid receptor (Homo sapiens) (UniProt P04150); assay: GR-GFP Redistribution (AID 450;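 active = compounds whose dose series gives a full or clear partial fitted curve of increased nuclear translocation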; note: potency is the fitted concentration of half-maximal effect); conditions: U2OS GR-GFP nuclear translocation, laser cytometry, 2 h
[5] = molecular target: Glucocorticoid receptor (Homo sapiens) (UniProt P04150); assay: GR-EFC Redistribution (AID 451; calls by dose curve; note: potency is the fitted concentration of half-maximal effect); conditions: CHO-K1 GR-EFC translocation, beta-gal luminescence, 2 h
Method in brief: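 CHO-K1 cells stably expressing nuclear-localized β-gal enzyme acceptor and GR fused C-terminally to the enzyme donor fragment; ligand-driven nuclear translocation restores β-gal by complementation. Compounds titrated up to 46 uM final, 2 h at 37 °C; luminescence read.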

[6] = molecular target: Mitogen-activated protein kinase 10 (Mus musculus) (UniProt Q61831); assay: JNK3 AlphaScreen Assay (AID 530; active = well fitted curve in either direction with a large enough effect, not every such curve was filed as active;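 note: kinase came from lysate of stimulated human HepG2 cells; signal reports phosphorylation of biotinylated GST-cJun 1-79 at Ser73 with 10 µM ATP; % is set by controls: 0 for no effect and ±100 for the full control effect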); conditions: JNK3 lysate, c-Jun phosphorylation; series mostly up to 57.1 µM
Method in brief: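 Inhibitors reduce antibody binding to phosphorylated biotin-cJun, lowering AlphaScreen luminescence. Lysates from HepG2 cells pre-activated by IL-1beta plus TNF-alpha supplied JNK3; compounds were titrated.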

[7] = molecular target: 3',5'-cyclic-AMP phosphodiesterase 4B (Homo sapiens) (UniProt Q07343); assay: qHTS Assay for Inhibitors of PDE-IV (AID 607; active = well fitted activation curve with a large enough effect in the main read-out, with a control signal flat, not every such curve was filed as active; note: % of control where 0% means no effect); conditions: HEK293 ACTOne CNG channel cells, membrane potential fluorescence; series mostly up to 22.9 µM
Method in brief: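 ACTOne HEK293 cells carry a modified cAMP-gated CNG channel and express endogenous PDE4; plated 1000 cells/well, compounds up to 22.9 uM final. Membrane-potential dye fluorescence (ex 535/em 590) was read; parental cells received 10 uM forskolin + 100 uM RO 20-1724.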

[8] = molecular target: Cytochrome P450 2C9 (Homo sapiens) (UniProt P11712); assay: qHTS Assay for Inhibitors and Substrates of Cytochrome P450 2C9 (AID 883); conditions: recombinant CYP2C9, luciferin-H luminescence, 60 min; series mostly up to 57.1 µM; note: % is set by controls: 0 for no effect and ±100 for the full control effect; nearly all actives have a fitted effect of over 60% in size
Method in brief: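 CYP2C9 deoxyluciferin hydroxylation, 37C, 60 min with NADPH regeneration; 10nM enzyme, 100uM Luciferin-H (KM). Glo detection reagent stopped reaction; luminescence normalized to sulphaphenazole (57uM) full inhibition.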

[9] = molecular target: Cytochrome P450 3A4 (Homo sapiens) (UniProt P08684); assay: qHTS Assay for Inhibitors and Substrates of Cytochrome P450 3A4 (AID 884); conditions: recombinant CYP3A4, Luciferin-PPXE luminescence; series mostly up to 57.1 µM; note: % is set by controls: 0 for no effect and ±100 for the full control effect; nearly all actives have a fitted effect of over 50% in size
Method in brief: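 20 nM human CYP3A4 with 25 uM Luciferin-PPXE (at KM) in 200 mM KPO4, preincubated 10 min with compound; NADPH regeneration started a 60 min RT reaction. Luciferin detected by luminescence, normalized to 57 uM ketoconazole as full inhibition.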

[10] = qHTS Assay for Identification of Small Molecule Agonists for Hypoxia Response Element Signaling Pathway (AID 914; active = well fitted activation curve with a large enough effect in the signal ratio, with a control signal flat, not every such curve was filed as active; the % refers to the signal ratio; note: potency is the fitted concentration of half-maximal effect); conditions: ME-180 HRE-bla reporter, beta-lactamase ratio, CoCl2, 17 h; activation: stronger effect = higher value
Method in brief: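 HRE-bla ME-180 assay for agonist-like enhancement of an EC50 CoCl2 stimulus: 17 h at 37 degrees Celsius, CCF4 for 2.5 h, ratiometric 460/530 nm signal converted to %Activity and fitted to AC50.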

[11] = qHTS Assay for Lipid Storage Modulators (AID 1519; calls by dose curve); conditions: Drosophila S3 cells, BODIPY lipid droplet/cell ratio, laser cytometry, cells loaded with oleic acid; for activity change, negative = inhibition: at 57.5 µM (top of the series)
Method in brief: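 Cells seeded at 5,000 per well were treated with compounds over a concentration series and loaded with oleic acid (400 uM, as added). Lipid droplet fluorescence (488 nm excitation, 500-530 nm channel) was read by laser-scanning cytometry and normalized to 20 uM Triacsin C.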

[12] = molecular target: Dual specificity protein kinase CLK4 (Homo sapiens) (UniProt Q9HAZ1); assay: qHTS Assay for Inhibitors of CDC-like Kinase 4 (Kinase-Glo Assay) (AID 1770); conditions: recombinant Clk4, Kinase-Glo ATP depletion luminescence; series mostly up to 66.7 µM; note: % is set by controls: 0 for no effect and ±100 for the full control effect; nearly all actives have a fitted effect of over 65% in size
Method in brief: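 Recombinant human Clk4 (25 nM) phosphorylated RS repeat peptide (100 uM) with 1 uM ATP in Tris pH 7.5/MgCl2/EGTA/DTT/Triton buffer for 4.5 h at room temperature. Residual ATP was quantified by Kinase-Glo luciferase luminescence.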

[13] = molecular target: Dual specificity protein kinase CLK4 (Homo sapiens) (UniProt Q9HAZ1); assay: qHTS Assay for Inhibitors of CDC-like Kinase 4 (ADP-Glo Assay) (AID 1771); conditions: recombinant CLK4, ADP-Glo luminescence; series mostly up to 80 µM; note: % is set by controls: 0 for no effect and ±100 for the full control effect; nearly all actives have a fitted effect of over 70% in size
Method in brief: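 Luminescence from ADP-Glo reports ADP produced by 25 nM Clk4 acting on 100 uM RS repeat peptide with 1 uM ATP over 1 hr at room temperature; residual ATP is depleted before ADP is converted to ATP for detection.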

[14] = molecular target: Ubiquitin carboxyl-terminal hydrolase 1 (Homo sapiens) (UniProt O94782); assay: Inhibitors of USP1/UAF1: Pilot qHTS (AID 504865); conditions: purified USP1/UAF1, Ub-rhodamine cleavage fluorescence; series mostly up to 54.9 µM;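 note: rhodamine fluorescence freed from ubiquitin-rhodamine substrate followed over time; top concentration of the series differs between compounds; % is set by controls: 0 for no effect and ±100 for the full control effect; nearly all actives have a fitted effect of over 35% in size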
Method in brief: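 USP1/UAF1 complex (1nM) preincubated with compound 15 min at room temperature, then Ub-Rho substrate (150nM final) added. Fluorescence read kinetically at 480/540 nm, 6 reads every 60 seconds. Buffer: 50mM HEPES pH 7.8, 0.5mM EDTA, 0.1 mg/ml BSA, 1mM TCEP, 0.01% Tween-20.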

[15] = Primary qHTS for small molecule stabilizers of the endoplasmic reticulum resident proteome: Secreted ER Calcium Modulated Protein (SERCaMP) assay (AID 1508630); conditions: SH-SY5Y GLuc-SERCaMP (Gaussia luciferase released on ER calcium loss) secretion, thapsigargin, luminescence; series mostly up to 38.4 µM; note: % is set by controls: 0 for no effect and ±100 for the full control effect
Method in brief: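 GLuc-SERCaMP-expressing SH-SY5Y cells, pretreated 16 h with compound, are challenged with thapsigargin to empty ER calcium stores; after 4 h, coelenterazine is added directly to the medium and luminescence is imaged.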

[16] = AP1 Signaling Pathway (AID 357; active = well fitted curve in either direction with a large enough effect, not every such curve was filed as active;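 note: ME-180 reporter cells stimulated with EGF at its EC50 level; % is set by controls: 0 for no effect and ±100 for the full control effect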); conditions: ME-180 AP-1-bla reporter, EGF-induced, beta-lactamase ratio, 5 h; at 7.69 µM (top of the series) unless noted
Method in brief: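 A ratiometric CCF4 readout (405 nm excitation; 460 and 530 nm emission) quantified AP-1-driven beta-lactamase in ME-180 cells after 5 h with compound and EC50 EGF; AC50 values were derived for activators and inhibitors.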

[17] = Stat Signaling Pathway (AID 446; active = well fitted curve in either direction with a large enough effect, not every such curve was filed as active); conditions: ME-180 SIE beta-lactamase reporter, IL-6 stimulated, 5 h; at 7.69 µM (top of the series) unless noted
Method in brief: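 ME-180 SIE-bla cells; overnight plating; cpd + IL-6 40 pM, 5 h, 37 C; LiveBLAzer 2.5 h RT; 460/530 nm emission ratio. Normalized to 300 pM IL-6 and 125 nM JAK inhibitor controls.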

[18] = molecular target: Dual specificity protein kinase CLK4 (Homo sapiens) (UniProt Q9HAZ1); assay: qHTS Assay for Inhibitors of CDC-like Kinase 4 (ADP-FP Assay) (AID 1795); conditions: Transcreener ADP fluorescence polarization; series mostly up to 50 µM; note: % is set by controls: 0 for no effect and ±100 for the full control effect; nearly all actives have a fitted effect of over 60% in size
Method in brief: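 Recombinant human Clk4 (6.25 nM) phosphorylated RS repeat peptide (100 uM) with 1 uM ATP in Tris pH 7.5/MgCl2/EGTA/DTT/Triton buffer for one hour. ADP was quantified by Transcreener competitive fluorescence polarization against an ADP calibration curve.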

[19] = molecular target: Cytochrome P450 2C19 (Homo sapiens) (UniProt P33261); assay: qHTS Assay for Inhibitors and Substrates of Cytochrome P450 2C19 (AID 899); conditions: recombinant CYP2C19, luciferin-H EGE luminescence; series mostly up to 57.1 µM; note: % is set by controls: 0 for no effect and ±100 for the full control effect; nearly all actives have a fitted effect of over 60% in size
Method in brief: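 In 50mM KPO4, the reaction held 5nM enzyme and KM-level (10uM) Luciferin-H EGE; it ran 60 min at 37C after NADPH regeneration and a 10 min compound preincubation. Luminescence values were scaled to 57uM ketoconazole as complete inhibition.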

[20] = measured here: cell count channel max response
[21] = measured here: lipid channel max response

Chain of Ubiquitin carboxyl-terminal hydrolase 1 (Homo sapiens) (O94782 whole entry, looked up): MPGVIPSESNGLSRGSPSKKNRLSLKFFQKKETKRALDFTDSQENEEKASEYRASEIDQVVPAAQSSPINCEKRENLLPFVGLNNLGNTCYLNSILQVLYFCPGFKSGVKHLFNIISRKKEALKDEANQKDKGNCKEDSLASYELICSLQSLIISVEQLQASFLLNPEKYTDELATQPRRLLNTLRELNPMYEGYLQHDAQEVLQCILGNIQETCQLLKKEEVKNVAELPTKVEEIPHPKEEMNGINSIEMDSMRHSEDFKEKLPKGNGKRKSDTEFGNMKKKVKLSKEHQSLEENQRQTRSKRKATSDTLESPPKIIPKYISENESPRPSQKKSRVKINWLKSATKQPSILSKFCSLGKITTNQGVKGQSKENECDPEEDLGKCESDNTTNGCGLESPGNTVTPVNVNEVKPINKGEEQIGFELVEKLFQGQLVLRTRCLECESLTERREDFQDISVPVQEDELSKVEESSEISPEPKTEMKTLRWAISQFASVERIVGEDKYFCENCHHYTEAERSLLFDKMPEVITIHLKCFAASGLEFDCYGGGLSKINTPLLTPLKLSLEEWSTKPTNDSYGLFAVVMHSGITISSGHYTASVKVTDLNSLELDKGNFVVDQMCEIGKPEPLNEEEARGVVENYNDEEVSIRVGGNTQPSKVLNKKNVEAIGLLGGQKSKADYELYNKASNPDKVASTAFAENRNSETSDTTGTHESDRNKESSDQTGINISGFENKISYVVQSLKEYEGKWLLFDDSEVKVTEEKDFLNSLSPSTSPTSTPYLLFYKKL
Chain of 3',5'-cyclic-AMP phosphodiesterase 4B (Homo sapiens) (Q07343 whole entry, looked up): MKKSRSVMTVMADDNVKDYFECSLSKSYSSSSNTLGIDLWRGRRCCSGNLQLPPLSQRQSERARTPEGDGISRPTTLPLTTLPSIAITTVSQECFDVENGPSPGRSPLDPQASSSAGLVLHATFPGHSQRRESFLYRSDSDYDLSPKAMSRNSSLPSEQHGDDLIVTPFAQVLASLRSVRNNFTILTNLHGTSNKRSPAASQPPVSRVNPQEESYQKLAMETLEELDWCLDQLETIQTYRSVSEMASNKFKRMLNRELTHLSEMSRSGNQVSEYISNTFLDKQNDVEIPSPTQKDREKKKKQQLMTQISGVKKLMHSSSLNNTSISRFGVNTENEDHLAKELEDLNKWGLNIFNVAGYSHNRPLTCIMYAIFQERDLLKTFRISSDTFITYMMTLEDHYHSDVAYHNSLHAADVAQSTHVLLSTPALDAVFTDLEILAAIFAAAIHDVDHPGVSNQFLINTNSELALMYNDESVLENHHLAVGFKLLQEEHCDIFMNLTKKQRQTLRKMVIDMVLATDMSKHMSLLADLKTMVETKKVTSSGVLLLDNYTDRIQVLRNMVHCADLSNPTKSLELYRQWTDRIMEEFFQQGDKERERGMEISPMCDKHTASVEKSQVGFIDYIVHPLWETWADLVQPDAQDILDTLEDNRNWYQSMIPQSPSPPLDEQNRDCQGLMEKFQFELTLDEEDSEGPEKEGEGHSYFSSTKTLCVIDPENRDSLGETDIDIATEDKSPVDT
Chain of Cytochrome P450 1A2 (Homo sapiens) (P05177 whole entry, looked up): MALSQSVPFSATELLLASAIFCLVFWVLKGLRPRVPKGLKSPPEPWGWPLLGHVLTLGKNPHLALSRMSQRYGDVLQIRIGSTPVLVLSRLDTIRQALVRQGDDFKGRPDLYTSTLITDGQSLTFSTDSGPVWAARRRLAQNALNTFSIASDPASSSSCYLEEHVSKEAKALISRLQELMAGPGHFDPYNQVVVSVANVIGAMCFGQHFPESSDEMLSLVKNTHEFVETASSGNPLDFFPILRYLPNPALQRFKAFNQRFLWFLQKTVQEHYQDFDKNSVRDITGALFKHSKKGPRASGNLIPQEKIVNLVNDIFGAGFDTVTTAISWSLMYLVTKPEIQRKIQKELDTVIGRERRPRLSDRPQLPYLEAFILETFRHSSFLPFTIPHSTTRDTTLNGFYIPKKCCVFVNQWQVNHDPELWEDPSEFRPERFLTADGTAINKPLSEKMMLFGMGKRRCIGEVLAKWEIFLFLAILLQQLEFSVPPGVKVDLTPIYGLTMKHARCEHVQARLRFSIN
Chain of Dual specificity protein kinase CLK4 (Homo sapiens) (Q9HAZ1 whole entry, looked up): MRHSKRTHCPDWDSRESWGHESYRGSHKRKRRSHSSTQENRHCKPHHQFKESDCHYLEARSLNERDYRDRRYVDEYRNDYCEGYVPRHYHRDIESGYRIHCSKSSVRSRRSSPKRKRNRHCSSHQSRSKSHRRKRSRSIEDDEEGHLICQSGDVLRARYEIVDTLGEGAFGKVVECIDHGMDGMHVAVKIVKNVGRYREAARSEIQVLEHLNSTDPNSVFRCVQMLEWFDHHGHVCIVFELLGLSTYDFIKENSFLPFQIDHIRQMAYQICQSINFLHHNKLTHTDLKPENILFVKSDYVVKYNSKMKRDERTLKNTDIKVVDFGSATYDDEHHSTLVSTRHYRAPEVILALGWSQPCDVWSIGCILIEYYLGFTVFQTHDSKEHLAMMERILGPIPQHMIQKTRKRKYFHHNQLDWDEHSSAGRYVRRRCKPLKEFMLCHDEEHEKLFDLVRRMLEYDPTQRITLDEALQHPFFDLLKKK
Chain of Lysosomal acid glucosylceramidase (Homo sapiens) (P04062 whole entry, looked up): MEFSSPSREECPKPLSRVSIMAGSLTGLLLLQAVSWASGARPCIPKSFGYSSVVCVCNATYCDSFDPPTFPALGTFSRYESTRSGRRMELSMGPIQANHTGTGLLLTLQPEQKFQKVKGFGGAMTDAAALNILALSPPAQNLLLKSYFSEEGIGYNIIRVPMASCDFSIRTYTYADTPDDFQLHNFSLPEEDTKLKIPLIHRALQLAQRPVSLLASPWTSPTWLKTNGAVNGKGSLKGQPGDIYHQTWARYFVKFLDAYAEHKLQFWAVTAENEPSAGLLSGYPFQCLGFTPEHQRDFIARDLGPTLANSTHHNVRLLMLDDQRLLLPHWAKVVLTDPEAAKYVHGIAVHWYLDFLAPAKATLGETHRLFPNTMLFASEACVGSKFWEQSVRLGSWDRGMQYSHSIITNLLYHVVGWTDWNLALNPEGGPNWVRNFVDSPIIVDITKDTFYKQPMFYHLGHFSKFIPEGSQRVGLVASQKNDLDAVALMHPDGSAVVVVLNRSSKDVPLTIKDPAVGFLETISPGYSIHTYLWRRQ
Chain of Glucocorticoid receptor (Homo sapiens) (P04150 whole entry, looked up, the tested form may be a part): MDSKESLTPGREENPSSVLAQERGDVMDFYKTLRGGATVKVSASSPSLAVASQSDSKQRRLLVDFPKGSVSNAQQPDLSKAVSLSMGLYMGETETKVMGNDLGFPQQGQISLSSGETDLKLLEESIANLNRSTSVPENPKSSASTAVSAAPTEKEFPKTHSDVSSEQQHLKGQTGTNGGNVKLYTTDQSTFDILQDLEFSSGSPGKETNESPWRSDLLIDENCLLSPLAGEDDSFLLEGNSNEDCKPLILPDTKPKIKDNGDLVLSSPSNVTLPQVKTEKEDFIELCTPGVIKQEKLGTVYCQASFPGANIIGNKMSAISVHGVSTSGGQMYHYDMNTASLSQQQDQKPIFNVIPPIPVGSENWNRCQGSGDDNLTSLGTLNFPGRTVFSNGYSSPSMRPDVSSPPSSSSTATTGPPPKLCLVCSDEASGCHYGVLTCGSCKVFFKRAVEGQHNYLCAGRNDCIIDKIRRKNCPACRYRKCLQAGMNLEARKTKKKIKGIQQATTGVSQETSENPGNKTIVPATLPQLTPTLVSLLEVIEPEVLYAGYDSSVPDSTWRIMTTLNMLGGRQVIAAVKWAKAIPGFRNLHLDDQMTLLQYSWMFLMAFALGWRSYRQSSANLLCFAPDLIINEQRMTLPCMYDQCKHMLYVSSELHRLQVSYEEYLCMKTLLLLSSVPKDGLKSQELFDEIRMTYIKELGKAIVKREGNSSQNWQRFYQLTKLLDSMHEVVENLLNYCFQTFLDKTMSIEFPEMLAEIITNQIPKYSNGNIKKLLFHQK
Chain of Cytochrome P450 2C19 (Homo sapiens) (P33261 whole entry, looked up): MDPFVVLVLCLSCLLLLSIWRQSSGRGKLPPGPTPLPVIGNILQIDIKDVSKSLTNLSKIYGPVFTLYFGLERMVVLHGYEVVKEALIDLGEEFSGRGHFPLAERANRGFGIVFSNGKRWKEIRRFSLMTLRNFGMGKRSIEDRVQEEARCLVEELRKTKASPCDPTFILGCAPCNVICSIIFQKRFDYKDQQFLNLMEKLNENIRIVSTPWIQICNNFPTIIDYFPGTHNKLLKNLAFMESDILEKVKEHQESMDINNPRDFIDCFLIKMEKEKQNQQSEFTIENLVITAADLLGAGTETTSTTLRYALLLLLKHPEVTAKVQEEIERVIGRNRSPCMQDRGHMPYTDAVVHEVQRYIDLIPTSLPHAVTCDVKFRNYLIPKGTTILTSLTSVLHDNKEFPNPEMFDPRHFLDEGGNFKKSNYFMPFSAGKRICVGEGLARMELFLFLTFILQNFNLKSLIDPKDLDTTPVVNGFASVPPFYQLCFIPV
Chain of Cytochrome P450 2C9 (Homo sapiens) (P11712 whole entry, looked up): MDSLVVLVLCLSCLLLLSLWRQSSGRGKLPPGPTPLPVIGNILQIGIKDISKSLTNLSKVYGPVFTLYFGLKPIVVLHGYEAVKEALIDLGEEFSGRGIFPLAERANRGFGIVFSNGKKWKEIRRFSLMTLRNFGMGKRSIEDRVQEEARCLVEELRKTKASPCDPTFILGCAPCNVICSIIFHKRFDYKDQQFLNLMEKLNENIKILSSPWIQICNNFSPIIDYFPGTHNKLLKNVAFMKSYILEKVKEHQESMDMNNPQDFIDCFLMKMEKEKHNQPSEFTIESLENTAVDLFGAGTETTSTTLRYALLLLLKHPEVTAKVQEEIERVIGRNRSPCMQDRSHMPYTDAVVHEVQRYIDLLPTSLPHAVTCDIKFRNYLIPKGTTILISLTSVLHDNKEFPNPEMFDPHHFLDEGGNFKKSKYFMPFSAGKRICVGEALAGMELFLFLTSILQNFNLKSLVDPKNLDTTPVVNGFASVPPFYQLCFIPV

Cn1c(=O)c(-c2ccc(Cl)cc2)nc2cnc(N3CCOCC3)nc21
17.6%: max response [11, 21]
10.9%: max response [11, 20]
active: Potency [2] 2.51 µM | Potency [10] 2.51 µM
inactive: Potency [1] > 11.4 µM | activity change, negative = inhibition [3] 26.9% | Potency [4] > 9.22 µM | Potency [5] > 46 µM | outcome [6] | Potency [7] | Potency [8] | Potency [9] | activity change, negative = inhibition [11] 6.96% | Potency [12] | Potency [13] | Potency [14] | Potency [15]

CC(=O)NCCNc1cc(-c2ccccc2CN(C)C)ncn1
8.32%: max response [11, 21]
11.1%: max response [11, 20]
inactive: Potency [1] > 11.4 µM | activity change, negative = inhibition [16] 3.33% | Potency [2] | activity change, negative = inhibition [3] -5.44% | activity, negative = inhibition [17] 2.18% | Potency [4] > 46 µM | Potency [5] > 46 µM | outcome [6] | Potency [7] | activity change, negative = inhibition [11] -0.819% | Potency [12] | Potency [18] | Potency [14] | Potency [15]

COc1cccc(-c2cncnc2NC2CCNCC2)c1
12.6%: max response [11, 20]
inactive: Potency [1] > 11.4 µM | activity change, negative = inhibition [16] -6.98% | Potency [2] | activity change, negative = inhibition [3] 9.29% | activity, negative = inhibition [17] 13.9% | Potency [4] > 46 µM | Potency [5] > 46 µM | outcome [6] | Potency [7] | Potency [19] | activity change, negative = inhibition [11] 2.06% | Potency [12] | Potency [18] | Potency [14] | Potency [15]
15.6%: max response [11, 21]

From PubChem BioAssay (NCATS)
